± gives the standard deviation.
Tests used:
Details in all cases: modulator concentration 10 µM
[1] = tested on: RAW-Dual (murine macrophage reporter line); assay: NF-kB reporter (SEAP) activity fold change vs agonist alone; higher = enhanced NF-kB activity
Outline: (§1)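 Overnight stimulation with a PRR agonist followed pre-incubation for 1 hour at 37 °C with compound at 10 μM final. This was done in RAW-Dual murine macrophage reporter cells seeded at 50 000 per well in 384-well plates. NF-κB (SEAP, QUANTI-Blue absorbance at 620 nm) and IRF (Lucia luciferase, QUANTI-Luc luminescence) were read from the supernatant. Each reporter's fold change relative to the mean agonist-only control on the same plate was averaged over replicate plates.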

[2] = tested on: RAW-Dual (murine macrophage reporter line); assay: IRF reporter (Lucia luciferase) activity fold change vs agonist alone; higher = enhanced IRF activity
Outline: as §1

[3] = tested on: RAW-Dual (murine macrophage reporter line); assay: viability score (confluency relative to resting cells, overnight) (fraction); higher = more viable, active = viable (0.7 or more)
Outline: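 Overnight exposure to 10 μM final compound was carried out on RAW-Dual macrophages in 384-well plates. IncuCyte software generated two confluency masks over all wells imaged with IncuCyte. The viability score gives confluency in relation to resting cells. A compound met the cutoff if each mask exceeded 70% of resting cells.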

[4] = agonist: CpG ODN 1826 0.5 ug/mL

Row | SMILES | NF-kB reporter [1, 4] | NF-kB reporter ([1]; agonist: LPS 0.1 ug/mL) | NF-kB reporter ([1]; agonist: MPLA […]) | IRF reporter ([2]; agonist: 3'3'-cGAMP 10 ug/mL) | IRF reporter ([2]; agonist: LPS 0.1 ug/mL) | IRF reporter ([2]; agonist: MPLA […]) | viability score [3]
1 | COc1ccccc1OCCNCC(O)COc1cccc2[nH]c3ccccc3c12 (stereo not given) | 0.0926 ± 0.0072 | 0.894 ± 0.057 | 0.892 ± 0.084 | 1.26 ± 0.086 | 1.53 ± 0.11 | 1.53 ± 0.16 | 0.957 (active)
2 | Cc1cc2c(s1)Nc1ccccc1N=C2N1CCN(C)CC1 | 0.278 ± 0.057 | 1.03 ± 0.36 | 0.929 ± 0.056 | 0.819 ± 0.049 | 1.16 ± 0.37 | 0.974 ± 0.075 | 1 (active)
3 | CC1(C)Cc2cccc(OCC(=O)NCc3ccccn3)c2O1 | 0.948 ± 0.064 | 1 ± 0.1 | 0.986 ± 0.045 | 0.896 ± 0.034 | 1.02 ± 0.048 | 0.906 ± 0.087 | 0.996 (active)
4 | CC(C)COc1ccc(CNC(=O)N(Cc2ccc(F)cc2)C2CCN(C)CC2)cc1.CC(C)COc1ccc(CNC(=O)N(Cc2ccc(F)cc2)C2CCN(C)CC2)cc1.O=C(O)[C@H](O)[C@@H](O)C(=O)O | 0.136 ± 0.016 | 0.384 ± 0.16 | 0.129 ± 0.012 | 0.0542 ± 0.025 | 0.528 ± 0.31 | 0.03 ± 0.0028 | 0.0597 (inactive)
5 | O=S(=O)(NN=Cc1c[nH]c2ccccc12)c1ccc(Cl)cc1 | 0.627 ± 0.053 | 0.619 ± 0.029 | 0.844 ± 0.078 | 0.0905 ± 0.0084 | 1.32 ± 0.11 | 1.31 ± 0.13 | 0.962 (active)
6 | C=C(CC)C(=O)c1ccc(OCC(=O)O)c(Cl)c1Cl [Prestw-259] | 0.596 ± 0.14 | 0.588 ± 0.077 | 0.722 ± 0.049 | 0.563 ± 0.02 | 1.85 ± 0.21 | 1.53 ± 0.17 | 0.953 (active)
7 | CCN(CC)c1nc(Nc2ccc([N+](=O)[O-])cc2)nc(N(CC)CC)n1 | 0.635 ± 0.04 | 1.07 ± 0.069 | 0.953 ± 0.058 | 0.972 ± 0.044 | 1.16 ± 0.12 | 1.01 ± 0.12 | 0.998 (active)
8 | Cc1nnc(C)n1N=Cc1ccc(Cl)c([N+](=O)[O-])c1 | 0.797 ± 0.062 | 0.874 ± 0.091 | 1.2 ± 0.1 | 0.898 ± 0.045 | 1.07 ± 0.072 | 1 ± 0.1 | 0.99 (active)
9 | COCCCN1C(=O)C(=Cc2ccc(-c3ccc(Cl)cc3Cl)o2)SC1=S | 0.954 ± 0.054 | 1.01 ± 0.082 | 0.96 ± 0.036 | 1.02 ± 0.052 | 1.01 ± 0.099 | 0.998 ± 0.25 | 1 (active)
10 | CCOC(=O)C1=C(C)NC(C)=C(C(=O)OCC)C1c1ccc(OC)cc1 | 0.973 ± 0.088 | 1.05 ± 0.066 | 1.02 ± 0.068 | 1.17 ± 0.044 | 0.867 ± 0.081 | 0.987 ± 0.27 | 0.946 (active)
11 | COc1cc(NC(=O)NCc2nc(C)cc(N3CCOCC3)n2)cc(OC)c1 | 1.33 ± 0.32 | 1.04 ± 0.053 | 1.07 ± 0.11 | 0.886 ± 0.031 | 1.15 ± 0.14 | 1.09 ± 0.11 | 0.982 (active)
12 | COc1ccc(C(NC(=O)c2ccccc2F)c2ccc(OC)cc2)cc1 | 1.03 ± 0.17 | 1.08 ± 0.093 | 1.01 ± 0.095 | 1 ± 0.032 | 1.21 ± 0.27 | 1.24 ± 0.16 | 1 (active)
13 | Cc1nc2c(ccc3ccccc32)c(O)c1CN1CCCC1 | 0.283 ± 0.029 | 0.968 ± 0.076 | 0.95 ± 0.044 | 0.882 ± 0.073 | 1.06 ± 0.11 | 0.808 ± 0.17 | 1 (active)
14 | CN1CCC2(CC1)NC(=O)N(CC(=O)N1CCc3ccccc31)C2=O | 0.927 ± 0.094 | 1.14 ± 0.096 | 0.942 ± 0.11 | 1.01 ± 0.063 | 1.18 ± 0.14 | 1.2 ± 0.1 | 1.02 (active)
15 | COC1CC2CCC(C1)N2S(=O)(=O)c1ccc(Br)cc1 (stereo not given) | 0.93 ± 0.089 | 1.05 ± 0.1 | 0.909 ± 0.04 | 1.01 ± 0.11 | 1.22 ± 0.16 | 1.15 ± 0.24 | 1.01 (active)
16 | CC(=NNC(=O)CNc1ccccc1C)c1ccc(Br)cc1 | 1.09 ± 0.093 | 1.01 ± 0.14 | 1.03 ± 0.098 | 0.998 ± 0.032 | 1.23 ± 0.13 | 1.38 ± 0.19 | 0.982 (active)
17 | CCOC(=O)OC(C)OC1=C(C(=O)Nc2ccccn2)N(C)S(=O)(=O)c2ccccc21 (stereo not given) | 1.12 ± 0.15 | 1.28 ± 0.25 | 0.995 ± 0.056 | 0.948 ± 0.029 | 1.37 ± 0.34 | 1.32 ± 0.12 | 0.989 (active)
18 | CCCOc1ccc(CCC(=O)O)cc1 | 1.38 ± 0.33 | 1.08 ± 0.075 | 0.985 ± 0.035 | 1.07 ± 0.23 | 1.11 ± 0.05 | 1.05 ± 0.1 | 1 (active)
19 | O=C(CCc1ccc(F)c(Cl)c1)NCCn1nccn1 | 1.06 ± 0.052 | 1.06 ± 0.11 | 0.972 ± 0.056 | 1 ± 0.068 | 1.21 ± 0.076 | 1.06 ± 0.087 | 0.992 (active)
20 | O=S(=O)(Nc1cccc2cccnc12)c1ccccc1 | 0.961 ± 0.13 | 0.597 ± 0.097 | 0.659 ± 0.053 | 1.04 ± 0.081 | 5.63 ± 1 | 1.32 ± 0.29 | 0.745 (active)
21 | O=C1NC(=O)c2c1cc1ccccc1c2-c1ccccc1 | 0.996 ± 0.18 | 0.979 ± 0.077 | 0.952 ± 0.15 | 0.887 ± 0.031 | 1.2 ± 0.2 | 1.35 ± 0.3 | 0.998 (active)
22 | COc1cc(OC)c(NC(=O)C2CCCN(c3ccc(-c4ccc(C)c(C)c4)nn3)C2)cc1Cl (stereo not given) | 1.04 ± 0.09 | 1.04 ± 0.081 | 0.93 ± 0.04 | 0.964 ± 0.052 | 1.09 ± 0.066 | 1 ± 0.15 | 1.01 (active)
23 | COc1cccc2c1C(=O)c1c(O)c3c(c(O)c1C2=O)C[C@@](O)(C(=O)CO)C[C@@H]3O[C@@H]1C[C@H](N)[C@@H](O)[C@H](C)O1 [Prestw-1752] | 0.219 ± 0.025 | 0.0896 ± 0.013 | 0.169 ± 0.016 | 0.264 ± 0.011 | 0.185 ± 0.05 | 0.33 ± 0.053 | 0.458 (inactive)
24 | Nc1nc(NC2CC2)c2ncn([C@H]3C=C[C@@H](CO)C3)c2n1 [Prestw-1512] | 1.12 ± 0.18 | 1.18 ± 0.11 | 1.02 ± 0.087 | 0.935 ± 0.031 | 1.01 ± 0.21 | 1.12 ± 0.19 | 0.974 (active)
25 | CCCC(=O)Nc1ncnc2c1ncn2[C@@H]1O[C@@H]2OP(=O)([O-])OC[C@H]2[C@H]1OC(=O)CCC [Prestw-813] | 1.27 ± 0.12 | 1.14 ± 0.079 | 1.14 ± 0.12 | 0.991 ± 0.056 | 1.41 ± 0.14 | 1.21 ± 0.16 | 1 (active)

— the supplement of paper PMC10646978
